Sfp inh = inhibitors of Bacillus subtilis Sfp phosphopantetheinyl transferase. Potency, µM, for the others: largest response in the series, negative = inhibition, actives largely listed as inhibitors. Q9F4F7. 3.5% of 310,000 active. Biochemical Sfp PPTase activity, qHTS;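 further: the enzyme is Sfp with the accession as filed and its product quenches rhodamine fluorescence; 0% = enzyme reaction without inhibitor and -100% = no enzyme wells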
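Compounds were incubated with enzyme (final 15 nM) for 15 min at room temperature before substrate addition started the reaction. Fluorescence at 525 nm excitation, 598 nm emission was recorded immediately and after 30 minutes.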
HP1b binding inh = inhibitors of HP1-beta chromodomain binding to methylated histone tails | P83916 | AlphaScreen HP1-beta / biotin-H3K9me3 peptide binding | Potency, µM (series often up to 114 µM), for the others: at the highest dose activity change, negative = inhibition, most hits filed as inhibitors | 0.56% of 390,000 active; further: nearly all actives have a fitted effect of over 70% in size
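Compound inhibition of the preformed complex between 50 nM HP1-beta and 50 nM biotinylated H3K9me3 peptide was read by AlphaScreen. Buffer was PBS pH 7.4 with 0.01% Tween-20. Incubations ran 30 min at room temperature, with 10 ug/mL donor/acceptor beads.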
BAZ2B inh = inhibitors of human BAZ2B bromodomain | Q9UIF8 | AlphaScreen BAZ2B-H3K14Ac peptide displacement | Potency, µM (top dose mostly 114 µM), for inactives: top-dose activity change, negative = inhibition, actives largely listed as inhibitors | 4.4% of 360,000 active | AID 504333; further: on the % scale 0 is the no-effect control and ±100 the full control effect; nearly all actives have a fitted effect of over 60% in size
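BAZ2B (50 nM) with biotin-H3(5-23)K14Ac peptide (50 nM) in PBS pH 7.4, 0.01% Tween-20, preformed 30 min, then compound 30 min at room temperature; top concentration 110uM. AlphaScreen streptavidin donor/nickel chelate acceptor beads (10 ug/mL final), 20 min dark, signal read.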
G9a block = blocks human histone lysine methyltransferase G9a. Potency, µM (series often up to 102 µM), inactives show at the top dose activity, negative = inhibition, hits mostly inhibitors. 8.8% of 350,000 active. AID 504332. G9a H3K9 monomethylation, AlphaScreen, 2 h. Q96KQ7; further: on the % scale 0 is the no-effect control and ±100 the full control effect; nearly all actives have a fitted effect of over 75% in size
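Methyltransferase reactions run at room temperature for 2 h (20 nM enzyme, 500 nM biotin-H3K9 peptide, 20 uM SAM) after a 15 min compound preincubation; product detected by AlphaScreen beads and anti-H3K9me1 antibody.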
JMJD2A Tudor inh = inhibitors of human JMJD2A Tudor domain; 4.4% of 390,000 active; Potency, µM (top dose mostly 114 µM), for the others: at the top dose activity change, negative = inhibition, actives largely listed as inhibitors; O75164; AlphaScreen JMJD2A-Tudor / H3K4me3 peptide binding; further: on the % scale 0 is the no-effect control and ±100 the full control effect; nearly all actives have a fitted effect of over 50% in size
Target sequence (O75164 whole entry, looked up, the tested form may be a part): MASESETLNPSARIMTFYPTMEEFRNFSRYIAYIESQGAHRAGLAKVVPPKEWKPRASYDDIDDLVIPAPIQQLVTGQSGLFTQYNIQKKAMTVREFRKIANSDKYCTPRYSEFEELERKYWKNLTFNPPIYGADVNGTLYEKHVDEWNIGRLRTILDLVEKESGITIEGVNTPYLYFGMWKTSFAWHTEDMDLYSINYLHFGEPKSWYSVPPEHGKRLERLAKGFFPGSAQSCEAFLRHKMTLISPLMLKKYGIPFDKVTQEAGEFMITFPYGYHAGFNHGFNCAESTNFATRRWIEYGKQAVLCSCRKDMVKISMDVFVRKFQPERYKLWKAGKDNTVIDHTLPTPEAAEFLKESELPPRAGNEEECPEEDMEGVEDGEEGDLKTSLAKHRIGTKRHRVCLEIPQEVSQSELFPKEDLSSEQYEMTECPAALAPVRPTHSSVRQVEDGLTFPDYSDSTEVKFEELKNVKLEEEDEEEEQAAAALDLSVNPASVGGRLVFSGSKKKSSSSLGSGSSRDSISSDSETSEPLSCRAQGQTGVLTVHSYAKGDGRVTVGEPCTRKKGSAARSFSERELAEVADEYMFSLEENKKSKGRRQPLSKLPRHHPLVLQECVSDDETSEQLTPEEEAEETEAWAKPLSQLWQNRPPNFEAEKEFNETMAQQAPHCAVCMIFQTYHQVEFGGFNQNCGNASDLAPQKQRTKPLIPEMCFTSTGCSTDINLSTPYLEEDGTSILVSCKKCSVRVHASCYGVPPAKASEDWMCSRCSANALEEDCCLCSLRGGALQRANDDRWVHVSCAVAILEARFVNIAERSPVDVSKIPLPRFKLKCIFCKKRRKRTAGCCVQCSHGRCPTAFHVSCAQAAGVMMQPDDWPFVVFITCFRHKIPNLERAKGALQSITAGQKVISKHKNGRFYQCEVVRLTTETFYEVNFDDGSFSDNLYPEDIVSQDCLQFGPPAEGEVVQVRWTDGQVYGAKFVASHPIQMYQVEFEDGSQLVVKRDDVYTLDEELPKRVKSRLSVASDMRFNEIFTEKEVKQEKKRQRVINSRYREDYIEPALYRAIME
L3MBTL1 block = inhibitors of human L3MBTL1; AlphaScreen L3MBTL1–H3K9me1 peptide binding; 0.66% of 230,000 active; Q9Y468; Potency, µM (top dose mostly 57.1 µM), inactives show at the highest dose activity, negative = inhibition, most hits filed as inhibitors; further: on the % scale 0 is the no-effect control and ±100 the full control effect; nearly all actives have a fitted effect of over 60% in size
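Displacement of a biotinylated histone H3(1-15) peptide monomethylated at Lys9 (75 nM) from L3MBTL1 (50 nM) was measured by AlphaScreen after a 30 min room-temperature compound incubation; cefsulodin titration served as intraplate control.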
* = called active by the depositor; ? = inconclusive; . = no result shown; [ ] = another dose, or the depositor's remark. Hits are enriched below; roughly 12% of the tested compounds scored in any of these assays. The call rests on the fitted dose curve; in most records, active means well fitted curve in the direction sought with a large enough effect; inconclusive means small, poorly fitted or top-dose-only effect, or another doubt; inactive means no such curve, though single readings can be large; an effect the other way counts as inactive or inconclusive. Potency means the concentration at half of the fitted maximal effect.

SMILES	Sfp inh	HP1b binding inh	BAZ2B inh	G9a block	JMJD2A Tudor inh	L3MBTL1 block
Cc1cc2[nH]c(=O)c(=O)[nH]c2cc1S(=O)(=O)Nc1cccc(C)c1C	-2%	34%	-10%	41%[59 µM]	-7%	.
NC(=O)c1ccccc1NC(=O)/C=C/c1c(Cl)cccc1Cl	2%	27%	-1%[57.1 µM]	47%	-13%	1%
CCCCCC1(C)NC(=S)N(c2ccccc2)N1 (stereo not given)	40µM*	-7%	?	?	50µM*	.
CCC(=O)Nc1nc(C)nc(C)c1C(C)=O	14%	8%	-21%	45µM*	-16%	0%
COc1ccccc1CNC(=O)CCCC(=O)n1nc(C)c2ccccc21	-8%	36%	-7%[57.1 µM]	-18%	2%	.
O=C(Nc1nc(-c2ccco2)c(-c2ccco2)s1)c1c(F)cccc1Cl	.	?	40µM*	?	50µM*	?
CCn1c(SCC(=O)Nc2cccc(OC)c2)nc2c(c1=O)SCC2	.	31%	-2%	-41%	-17%	3%
O=C(Nc1nnc(C2=COCCO2)o1)c1ccc(S(=O)(=O)N2CCCC2)cc1	17%	2%	.	?	50µM*	.
CC(=O)Nc1cc(NC(C)=O)cc(-c2nc3ccccc3[nH]2)c1	12%	?	50µM*	-2%	-10%	0%
O=C(Nc1ccc(O)cc1)c1ccc2c(c1)C(=O)N(Cc1ccco1)C2=O	-12%	-15%	?	-12%[59 µM]	?	?
COc1ccc(CCN(C)C(=O)C2CCCN(C3CCN(Cc4ccccc4)CC3)C2)cc1OC (stereo not given)	-24%	22µM*	35µM*	32µM*	7.9µM*	.
Cc1cc(Cl)c2ccc3ccccc3c2n1	2%	27%	58%	25µM*	21%	37%
COc1cc(CCN2C(=O)c3cccc4cccc(c34)C2=O)c(S(=O)(=O)N2CCC(C)CC2)cc1OC	-7%	-6%	3%	0%	-32%	-8%
Nc1cc(=O)[nH]c(SCC(=O)N2CCCc3ccccc32)n1	17%	17%	7%	8%[59 µM]	-12%	5%
COc1cc(Nc2nc3ccccc3nc2NS(=O)(=O)c2ccc([N+](=O)[O-])cc2)cc(OC)c1OC	18%	-25%	7.9µM*	.	?	.
CCOC(=O)c1cocc1C(=O)O	.	22%	.	.	-3%	.
O=C(Nc1ncn[nH]1)c1c(Cl)ccc(Cl)c1Cl	15%	31%	31%	24%[59 µM]	-2%	3%
COc1ccc(-c2ccc(SCC(=O)Nc3cccc(C(C)=O)c3)nn2)cc1OC	11%	17%	.	-22%	3%	.
C[C@H](NC(=O)OC(C)(C)C)C(=O)NCC1CCC(C(=O)N[C@@H](Cc2ccccc2)C(=O)O)CC1 (stereo not given in full)	5%	50%	-9%	-3%	-6%	.
CCCCOc1ccc(S(=O)(=O)Nc2ccc(NC(C)=O)cc2)cc1	11%	47%	8%	17%[59 µM]	-19%	9%
N#CCCCSc1ncccc1-c1nc2ccccc2[nH]1	3%	42%	3%	16µM*	-8%	1%
COc1ccc(-c2noc(CSc3nc(-c4ccccc4)cc(=O)[nH]3)n2)cc1	?	37%	26%	40µM*	-18%	.
Cc1ccc(C(=O)c2c3ccc([N+](=O)[O-])cc3[n+]([O-])n2CCC(N)=O)cc1	11%	12%	?	50µM*	-31%	-5%
Cc1cc(C)c2c(c1)c(C)cc1nnc(SCC(=O)c3cccs3)n12	16%	6%	1%	3.2µM*	?	3%
CC(C)C[C@@H](CC(=O)N[C@@H](CCC(=O)O)CC(=O)O)NC(=O)[C@@H]1CCCC[C@H]1NC(=O)C[C@@H](NC(=O)C[C@H](Cc1ccccc1)NC(=O)[C@@H]1CNCC[C@H]1N)C(C)C	-24%	.	.	.	.	.

Assay outcomes deposited in PubChem BioAssay by National Center for Advancing Translational Sciences (NCATS).
